PubChem BioAssay AID1159580 (chemical genetic matrix, 2015)
About 2,000 (36%) of roughly 5,500 compounds were called active. Roughly 18% stayed inconclusive and do not appear here. No stated cut-off is given here; in the data, active means normalized growth mostly below about 0.91 (no sharp cut-off); inconclusive means no clear call, values can overlap the other calls; inactive means mostly above about 0.92. The list shows a part of the results.

Assay: chemical genetic growth profiling, strain panel (AID 1159580);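 further: tested at 20 µM; growth read once vehicle control cultures reached saturation at 30 °C; 1 = growth at the plate median or of vehicle wells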
Settings: growth OD

Measured: normalized growth

COc1cc(OC)c2c(=O)c(-c3ccccc3)c(C)oc2c1OC
inactive: S. cerevisiae deletion strains, locus YJR043C, strain POL32, stronger effect = lower value 1.01 | S. cerevisiae deletion strains, locus YJR075W, strain HOC1, stronger effect = lower value 1.02 | S. cerevisiae deletion strains, locus YKL009W, strain mrt4, stronger effect = lower value 1 | S. cerevisiae deletion strains, locus YKL068W, stronger effect = lower value 1 | S. cerevisiae deletion strains, locus YKL085W, strain MDH1 (second series), stronger effect = lower value 0.996 | S. cerevisiae deletion strains, locus YKL085W, strain MDH1, stronger effect = lower value 0.996 | S. cerevisiae deletion strains, locus YKL160W, strain elf1, stronger effect = lower value 1 | S. cerevisiae deletion strains, locus YKL190W, strain CNB1, stronger effect = lower value 1.01 | S. cerevisiae deletion strains, locus YKR001C, strain vps1, stronger effect = lower value 0.993 | S. cerevisiae deletion strains, locus YKR026C, strain gcn3, stronger effect = lower value 0.966 | S. cerevisiae deletion strains, locus YKR091W, strain srl3, stronger effect = lower value 0.962 | S. cerevisiae deletion strains, locus YLL001W, strain dnm1, stronger effect = lower value 1.01 | S. cerevisiae deletion strains, locus YLL026W, stronger effect = lower value 0.984 | S. cerevisiae deletion strains, locus YLL041C, strain sdh2, stronger effect = lower value 1 | S. cerevisiae deletion strains, locus YLR027C, strain aat2, stronger effect = lower value 0.982 | S. cerevisiae deletion strains, locus YLR039C, strain RIC1, stronger effect = lower value 0.984 | S. cerevisiae deletion strains, locus YLR058C, strain SHM2, stronger effect = lower value 1.01 | S. cerevisiae deletion strains, locus YLR102C, strain apc9, stronger effect = lower value 0.999 | S. cerevisiae deletion strains, locus YLR221C, strain rsa3, stronger effect = lower value 0.957 | S. cerevisiae deletion strains, locus YLR258W, strain gsy2, stronger effect = lower value 0.987 | S. cerevisiae deletion strains, locus YLR262C, strain YPT6 (second series), stronger effect = lower value 0.951 | S. cerevisiae deletion strains, locus YLR262C, strain YPT6, stronger effect = lower value 0.989 | S. cerevisiae deletion strains, locus YLR268W, strain sec22, stronger effect = lower value 0.972 | S. cerevisiae deletion strains, locus YLR320W, strain mms22, stronger effect = lower value 0.984 | S. cerevisiae deletion strains, locus YLR330W, strain CHS5, stronger effect = lower value 1.01 | S. cerevisiae deletion strains, locus YLR342W, strain FKS1 (second series), stronger effect = lower value 1.01 | S. cerevisiae deletion strains, locus YLR342W, strain FKS1, stronger effect = lower value 0.956 | S. cerevisiae deletion strains, locus YLR357W, strain rsc2, stronger effect = lower value 0.986 | S. cerevisiae deletion strains, locus YLR370C, strain arc18, stronger effect = lower value 0.977 | S. cerevisiae deletion strains, locus YLR371W, strain rom2, stronger effect = lower value 1 | S. cerevisiae deletion strains, locus YLR384C, strain iki3, stronger effect = lower value 0.98 | S. cerevisiae deletion strains, locus YLR418C, strain cdc73, stronger effect = lower value 1.03 | S. cerevisiae deletion strains, locus YML016C, strain PPZ1, stronger effect = lower value 1.01 | S. cerevisiae deletion strains, locus YML032C, strain rad52, stronger effect = lower value 0.997 | S. cerevisiae deletion strains, locus YML120C, strain ndi1, stronger effect = lower value 0.973 | S. cerevisiae deletion strains, locus YML124C, strain tub3, stronger effect = lower value 0.989 | S. cerevisiae deletion strains, locus YMR058W, strain fet3, stronger effect = lower value 0.988 | S. cerevisiae deletion strains, locus YMR078C, strain ctf18, stronger effect = lower value 0.99 | S. cerevisiae deletion strains, locus YMR125W, strain sto1, stronger effect = lower value 0.981 | S. cerevisiae deletion strains, locus YMR129W, stronger effect = lower value 0.972 | S. cerevisiae deletion strains, locus YMR205C, strain PFK2, stronger effect = lower value 0.95 | S. cerevisiae deletion strains, locus YMR223W, strain ubp8, stronger effect = lower value 0.996 | S. cerevisiae deletion strains, locus YMR231W, strain pep5, stronger effect = lower value 0.992 | S. cerevisiae deletion strains, locus YMR263W, strain SAP30, stronger effect = lower value 1.02 | S. cerevisiae deletion strains, locus YMR307W, strain GAS1, stronger effect = lower value 1.02 | S. cerevisiae deletion strains, locus YNL067W, strain RPL9B, stronger effect = lower value 1.02 | S. cerevisiae deletion strains, locus YNL071W, strain lat1, stronger effect = lower value 0.984 | S. cerevisiae deletion strains, locus YNL128W, strain TEP1, stronger effect = lower value 1.04 | S. cerevisiae deletion strains, locus YNL153C, strain GIM3, stronger effect = lower value 1.01 | S. cerevisiae deletion strains, locus YNL209W, strain ssb2, stronger effect = lower value 0.982 | S. cerevisiae deletion strains, locus YNL233W, strain BNI4, stronger effect = lower value 1 | S. cerevisiae deletion strains, locus YNL248C, strain rpa49, stronger effect = lower value 1.01 | S. cerevisiae deletion strains, locus YNL250W, strain rad50, stronger effect = lower value 0.994 | S. cerevisiae deletion strains, locus YNL271C, strain bni1, stronger effect = lower value 1 | S. cerevisiae deletion strains, locus YNL298W, strain CLA4, stronger effect = lower value 1.01 | S. cerevisiae deletion strains, locus YNL307C, strain MCK1, stronger effect = lower value 0.978 | S. cerevisiae deletion strains, locus YNL322C, strain KRE1 (second series), stronger effect = lower value 0.979 | S. cerevisiae deletion strains, locus YNL322C, strain KRE1, stronger effect = lower value 1.01 | S. cerevisiae deletion strains, locus YNR049C, strain mso1, stronger effect = lower value 0.976 | S. cerevisiae deletion strains, locus YNR052C, strain pop2, stronger effect = lower value 1.01 | S. cerevisiae deletion strains, locus YOL006C, strain TOP1, stronger effect = lower value 1.02 | S. cerevisiae deletion strains, locus YOL012C, strain htz1 0.978 | S. cerevisiae deletion strains, locus YOL147C, strain pex11, stronger effect = lower value 0.992 | S. cerevisiae deletion strains, locus YOR001W, strain rrp6, stronger effect = lower value 1.01 | S. cerevisiae deletion strains, locus YOR061W, strain CKA2, stronger effect = lower value 1.01 | S. cerevisiae deletion strains, locus YOR069W, strain VPS5, stronger effect = lower value 1 | S. cerevisiae deletion strains, locus YOR070C, strain gyp1, stronger effect = lower value 0.987 | S. cerevisiae deletion strains, locus YOR080W, strain dia2, stronger effect = lower value 0.989 | S. cerevisiae deletion strains, locus YOR083W, strain WHI5, stronger effect = lower value 1.01 | S. cerevisiae deletion strains, locus YOR106W, strain vam3, stronger effect = lower value 0.994 | S. cerevisiae deletion strains, locus YOR136W, strain idh2, stronger effect = lower value 0.993 | S. cerevisiae deletion strains, locus YOR144C, strain elg1, stronger effect = lower value 0.999 | S. cerevisiae deletion strains, locus YOR184W, strain ser1, stronger effect = lower value 0.999 | S. cerevisiae deletion strains, locus YOR265W, strain rbl2, stronger effect = lower value 0.987 | S. cerevisiae deletion strains, locus YOR270C, strain vph1, stronger effect = lower value 0.989 | S. cerevisiae deletion strains, locus YOR290C, strain snf2, stronger effect = lower value 0.933 | S. cerevisiae deletion strains, locus YOR316C, strain cot1, stronger effect = lower value 1 | S. cerevisiae deletion strains, locus YPL051W, strain arl3, stronger effect = lower value 1 | S. cerevisiae deletion strains, locus YPL055C, strain LGE1, stronger effect = lower value 1.04 | S. cerevisiae deletion strains, locus YPL078C, strain atp4, stronger effect = lower value 0.995 | S. cerevisiae deletion strains, locus YPL106C, strain sse1, stronger effect = lower value 0.942 | S. cerevisiae deletion strains, locus YPL240C, strain hsp82, stronger effect = lower value 0.983 | S. cerevisiae deletion strains, locus YPL241C, strain CIN2, stronger effect = lower value 1.01 | S. cerevisiae deletion strains, locus YPR119W, strain clb2, stronger effect = lower value 0.99 | S. cerevisiae deletion strains, locus YPR141C, strain kar3, stronger effect = lower value 1 | S. cerevisiae deletion strains, locus YPR163C, strain tif3, stronger effect = lower value 0.992 | S. cerevisiae deletion strains, locus YPR167C, strain met16, stronger effect = lower value 1 | S. cerevisiae deletion strains, strain wtn01, stronger effect = lower value 0.997 | S. cerevisiae strains, strain wild type, stronger effect = lower value 1.02
